The campaign covered roughly 4,400 compounds. About 390 (8.9%) showed an effect of 50% or more. For the sample, strong results were picked, then their nearest neighbours and some compounds at random.

This assay concerns Trypanosoma brucei. The experiment in a line: DNDI: Inhibition of Human African Trypanosomiasis, SBRI 427, in vitro at 2 ug.mL-1. It counts as functional.
The % inhibition is the change of the read-out against control, counted positive when it falls. In the case of `CCC(C)(C)N/C(=N\O)c1ccc(C)nc1Oc1cccc(F)c1`, the “% inhibition” value is given as 13%.
As for `O/N=C(\NC1CCc2ccccc21)c1ccc(Oc2c(F)c(F)cc(F)c2F)nc1` (stereo not drawn), the figure is 19%.
Take `Cc1cccc(Oc2ccc(/C(=N/O)NCc3cccnc3)cn2)c1`: the “% inhibition” value turned out to be 12%.
As for `CC(C)COc1ncccc1/C(=N/O)NC1CC(C)CC(C)(C)C1` (stereo not drawn), the figure is -8%; as for `CSc1ccc(Oc2nc(C)ccc2/C(=N/O)N2C(C)CCC2C)cc1C` (stereo not drawn), 23%; as for `COCCN(/C(=N\O)c1ccc(C)nc1Oc1cccc(C)c1)C(C)C`, 23%.
Take `O/N=C(\NCc1cccnc1)c1cccnc1Oc1ccc2ccccc2c1`: the “% inhibition” value is -6%.
With `CSc1ccc(Oc2ncccc2/C(=N/O)NCc2cccnc2)cc1C`, the “% inhibition” value was determined as 10%.
As for `COCCN/C(=N\O)c1cccnc1Oc1cccc(C(F)(F)F)c1`, the figure is 1%; as for `O/N=C(\NCc1cccs1)c1cccnc1Oc1cccc(C(F)(F)F)c1`, -12%.
As for `O/N=C(\NCCN1CCOCC1)c1ccc(Oc2cccc3cccnc23)nc1`, the figure is 9%; as for `CCCCN(CCCC)CCCNCc1coc(-c2ccc(C)cc2)n1`, 53%.
As for `COc1cccc(CN/C(=N\O)c2cccnc2OCC2CCCCC2)c1`, the figure is 71%.
Take `CC1CCCC(NCc2coc(-c3cccc4ccccc34)n2)C1C` (stereo not drawn): the “% inhibition” value was determined as 71%.
`CN(/C(=N\O)c1cccnc1Oc1ccc(-n2cncn2)cc1)C1CCCCC1`: the “% inhibition” value was 14%.
As for `COCC(C)N/C(=N\O)c1ccnc(Oc2ccc(F)c(Cl)c2)c1` (stereo not drawn), the figure is 99%.
Regarding `CCCC(CCC)NCc1coc(-c2ccc(OCC)cc2)n1`, the “% inhibition” value turned out to be 99%.
Take `Clc1ccc(-c2nc(CNCCN3CCOCC3)co2)c(Cl)c1`: the “% inhibition” value turned out to be 0%.
As for `CCCCN(CCC#N)Cc1coc(-c2ccccc2C)n1`, the figure is -4%.
As for `COc1ccc(Oc2ncccc2/C(=N/O)NCc2cccnc2)cc1`, the figure is -2%; as for `CN(Cc1coc(-c2ccc(Br)cc2)n1)CC1OCCO1`, 11%.
Take `c1ccc2c(-c3nc(CN4CCC(N5CCCC5)CC4)co3)cccc2c1`: the “% inhibition” value came out at 35%.
As for `Cc1ccc(Oc2nc(C)ccc2/C(=N/O)NCc2cccs2)cc1`, the figure is 16%; as for `CCOc1ccccc1-c1nc(CN2CCN(c3cccc(OC)c3)CC2)co1`, -3%.
As for `CCN(CC)CCN(CC)Cc1coc(-c2ccc(OC)cc2)n1`, the figure is 14%; as for `Cc1ccc(/C(=N/O)N2c3ccccc3CCC2C)c(Oc2cccc(F)c2)n1` (stereo not drawn), 34%.
For the compound `COc1cc(C)ccc1Oc1nc(C)ccc1/C(=N/O)NC(C)C`, the “% inhibition” value was found to be 29%.
As for `Clc1ccc(-c2nc(CNC3CCN(Cc4ccccc4)CC3)co2)c(Cl)c1`, the figure is 74%.
As for `CCOc1cccc(-c2nc(CN3CCCN(C)CC3)co2)c1`, the figure is 2%; as for `CCOc1ccccc1CN/C(=N\O)c1cccnc1Oc1ccc(F)cc1`, 5%; as for `CN(Cc1coc(-c2ccc(Cl)cc2Cl)n1)CC1OCCO1`, 30%.
As for `C=CCN(Cc1coc(-c2ccccc2Cl)n1)C1CCCCC1`, the figure is 13%; as for `Fc1ccccc1-c1nc(CNc2ccccc2)co1`, 13%.
As for `C[C@@H]1C(NCc2coc(-c3cccc4ccccc34)n2)C[C@H]2C[C@@H]1C2(C)C` (stereo partly drawn), the “% inhibition” value was found to be 95%.
As for `COc1cccc(Oc2ccc(/C(=N/O)NC3CCN(Cc4ccccc4)C3)cn2)c1` (stereo not drawn), the figure is -3%.
As for `CCOc1ccc(-c2nc(CNC(C)C3CCCCC3)co2)cc1` (stereo not drawn), the figure is 87%.
As for `O/N=C(\NCc1cccnc1)c1cccnc1Oc1ccc(F)cc1`, the figure is 2%; as for `C#CC1(NCc2coc(-c3ccccc3Cl)n2)CCCCC1`, -12%.
On to `CCOc1ccccc1-c1nc(CN(C)c2ccc(C)cc2)co1`, for which the “% inhibition” value is -15%.
As for `Cc1ccc(-c2nc(CN3CCN(C/C=C/c4ccccc4)CC3)co2)cc1`, the figure is 8%; as for `Cc1ccc(Oc2nc(C)ccc2/C(=N/O)NCc2c(F)cccc2F)c(C)c1`, -3%.
Consider `CCC(C)(C)N/C(=N\O)c1ccc(Oc2cccc3ccccc23)nc1`, for which the “% inhibition” value is 95%.
As for `Clc1ccccc1-c1nc(CN2CCN(c3ncccn3)CC2)co1`, the figure is -3%.
As for `COc1ccc(CN/C(=N\O)c2ccc(Oc3cccc(OC)c3)nc2)cc1`, the figure is 10%; as for `CSCCN/C(=N\O)c1cccnc1Oc1cccc2ccccc12`, 11%.
As for `CC(C)c1ccc(N/C(=N\O)c2cccnc2OCC(F)(F)F)cc1`, the figure is 1%; as for `CN(Cc1cccnc1)/C(=N\O)c1ccc(Oc2ccc3ccccc3c2)nc1`, 9%.
Regarding `CCOc1ccccc1-c1nc(CN2CCCCC2)co1`, the “% inhibition” value is on record as -1%.
As for `CC(C)N/C(=N\O)c1cccnc1Oc1ccc2ccccc2c1`, the figure is 21%.
As for `Cc1ccc(/C(=N/O)N2CCN(C)CC2)c(Oc2cc(Cl)ccc2Cl)n1`, the figure is 5%; as for `Cc1cccc(-c2nc(CN3CCN(c4cc(C)nc5ccccc45)CC3)co2)c1`, 27%; as for `O/N=C(/c1cccnc1Oc1cccc(C(F)(F)F)c1)N1CCN(C2CCCC2)CC1`, 85%.
As for `CC1CC(C)CN(/C(=N\O)c2ccc(Oc3cc(Cl)ccc3Cl)nc2)C1` (stereo not drawn), the figure is 10%.
On to `CCC(CC)N/C(=N\O)c1ccc(C)nc1Oc1ccc(C)cc1OC`, for which the “% inhibition” value was determined as 100%.
As for `C=CCN1CCN(/C(=N\O)c2ccc(C)nc2Oc2ccc(C)cc2C)CC1`, the figure is 14%.
As for `CCC(CC)N/C(=N\O)c1cccnc1Oc1ccccc1OC`, the figure is 76%.
As for `COc1ccc(-c2nc(CNCc3ccc(C(F)(F)F)cc3)co2)cc1`, the figure is 2%.
`CCC(CC)N/C(=N\O)c1ccc(Oc2cc(C)cc(C)c2)nc1`: the “% inhibition” value amounted to 94%.

(Values after ChEMBL document CHEMBL1857833, “Screening and optimization of specific chemical series against human African Trypanosomiasis (HAT)”.)
